The record followed here is the supplement of paper PMC6555819.

One test has as its system PPARg:RXRa (NR concentration 180 nM, RXRa partner concentration 90 nM). Nature of the test: PBM binding z-score (relative to random genomic background probes); higher = stronger binding; sequences stand for … in GC…GCGATTGACAGCGTAGAATGAAGG
The method, boiled down:
(§1)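 Binding buffer was PBS pH 7.4 with 2% milk, 0.02% Triton X-100, 1 mM DTT, 0.2 mg/mL BSA and 0.4 mg/ml salmon testes DNA. In it, ligand-free nuclear receptor dimers were incubated 1 h on custom Agilent 4×180K protein-binding microarrays carrying double-stranded probes. Antibodies against each partner (one per run) detected binding, and z-scores were calculated against random background probes after regression normalization of scanned fluorescence.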
AGTCAAAGTTCATCTAGGTAACGTATGATATGCT: the PBM binding z-score was determined as 6.95.
With GCTATTAGTAGAAAGGGCAACCGAATGATTCTCG, the PBM binding z-score came to 2.17.
On the same count and under the same terms, next, ATCCAAAGGTCGAAGGTGAGTATACCCACCCGAA: 5.19; TGAATGAGGTTATATGATCAGGGAACGTTGCAAA: 1.44.
The same measure, in the same setting: next, CCTAGTTGGTCAGAAGGTCACACACCGGATATGA: 2.81; ATCTCTAGGTAAAAGTTCAGTGAATCCCGAGGAT: 8.09; TCGAGTAGGTTAGTTGGGGCATTCAGCCAACATA: -0.334.
In turn, TCTGCTAGGTCAGTTGGTCAGCTATCGAGCTGCC returned a PBM binding z-score of 0.224.
In turn, ACAGACAGGTGATGATGGTAACTCAGGCTATCAT returned a PBM binding z-score of 0.679.
Still for that read-out and setting: for TAGCATAGGTCATTGGGCCAGTATAGTACGCATC the value was 5.17; for CCTACTTGGCCAAGGTCATTGATCAGTCAAAGCA, 1.27; for CCAGACAGGTGAGAAGGTCACTCAGCCTCGATTA, 2.01.
For ACTAGTAGTTGACTTAGGGCAACCGATACGACGC, the PBM binding z-score was 0.852.
Same read-out and setting: for ATCTCTAGGTAAGACTCAGTTCAGTGACGAACGC the value was 0.47; for ATATATAGGTTATCGGGTCATTCAGTTTGCGCAT, 7.65.
Still for that read-out and setting: for AGTCAATGTTCACTAGGTAACGTAAGATTCAGCT the value was 0.656; for ACTACTTGGTCAGCTGAGGTCACACACAATTCGG, 2.24; for TCTCTGAGGACACGAAAGGTCAGAGCTCGACATC, 1.56.

The next test relates to PPARg:RXRa 270nM:90nM, anti-RXR (NR concentration 270 nM, RXRa partner concentration 90 nM). Described as above. The essentials:
as §1
In turn, TCTTGTAGATCAAGCAGGTTAGGAAAGCCTGAGT registered a PBM binding z-score of 1.
Sequence ATCTCTAGGTAGAGTTCAGTGAAAGATCGATAGA registered a PBM binding z-score of 2.33.
Same read-out and setting: for GCTTGTAGAGCAAGGTTAAGAAAGACTAAGCTAA the value was 2.77.
CAAACTAGGTCAAATGTCAAAGTCGAGCCAACCA came in with a PBM binding z-score of 9.72.
Still for that read-out and setting: for TCATATAGGTATAGGTGAAAGTCGAACGATATGA the value was 2.44; for CAAACTAGGTCAAGAGATCAAAGTCCGCTTCCCG, 6.89.
On the same count and under the same terms, for CCTGCTAGGTCAATCGTCAGCTAAAGCAGCTCGC the value was 2.18; for CGTCAAAGTTCAAGGTAACGTGACAGAAAGCAGC, 4.9; for ATCGAAACGTCGAGGTGAGTATAGAGAAAGGGAA, -0.503.
Still for that read-out and setting: for AGCGAAAGGTCGTGAGGTGAGTATACAGAAAGGC the value was 4.97.
CGAACTAGGGCATTGACAGGACAGTGAATAGTAA: the PBM binding z-score is 2.68.
Take CGGACTGGGGCAAGGTTACCATAACGCACAGCCA: the PBM binding z-score was found to be 4.78.
Still for that read-out and setting: next, AGCATGAGGTTACCAAAGATCAGGGAAACGCTTG: 1.4; CTAGCAAGGTGAACAAGGTCGTTGATTACTATTC: 1.3.
Same read-out and setting: for CTACTAAGGTGAACAAGGTCGTTGATTACTATTC the value was 1.99; for CGTCCAAGGTCAAAGTTCAGTGAAGAGATGACGG, 8.05.
As to TCTTGTAGATCAATAGAGGGTAAGAAAGTGCGCT, the PBM binding z-score is 1.19.
Regarding ATCGAAAGGTCGTGAGGTGCGTATACAGAAAGGC, the PBM binding z-score is 3.76.
Same read-out and setting: for CCTATTAGTTGAGCATAAGGGCAACCGAAGCTCG the value was 0.305; for TCTTGTAGATCAACAGGAGGTTAAAAAAGATCGA, 1.59.
TGAATGAGGTTAAAGTTCAGGGAACGTGGCGTCG: the PBM binding z-score was 8.25.
The same measure, in the same setting: next, ATCTCTAGGTAAGACTCAATTCAGTGAAGAACGC: 0.208; AGTCAAAGTTCATCTAGGTAACGTATGATATGCT: 6.52.
The same measure, in the same setting: next, GCTATTAGTAGAAAGGGCAACCGAATGATTCTCG: 3.71.
Same read-out and setting: for ATCCAAAGGTCGAAGGTGAGTATACCCACCCGAA the value was 5.37.
In turn, TGAATGAGGTTATATGATCAGGGAACGTTGCAAA returned a PBM binding z-score of 1.76.
On the same count and under the same terms, for CCTAGTTGGTCAGAAGGTCACACACCGGATATGA the value was 4.25.
On the same count and under the same terms, next, ATCTCTAGGTAAAAGTTCAGTGAATCCCGAGGAT: 7.52; TCGAGTAGGTTAGTTGGGGCATTCAGCCAACATA: 0.635.
The same measure, in the same setting: for TCTGCTAGGTCAGTTGGTCAGCTATCGAGCTGCC the value was 1.72.
As to ACAGACAGGTGATGATGGTAACTCAGGCTATCAT, the PBM binding z-score was -0.301.
As for TAGCATAGGTCATTGGGCCAGTATAGTACGCATC, the PBM binding z-score is 5.29.
As to CCTACTTGGCCAAGGTCATTGATCAGTCAAAGCA, the PBM binding z-score was found to be 2.15.
As to CCAGACAGGTGAGAAGGTCACTCAGCCTCGATTA, the PBM binding z-score came to 3.07.
ACTAGTAGTTGACTTAGGGCAACCGATACGACGC displayed a PBM binding z-score of -0.176.
Still for that read-out and setting: next, ATCTCTAGGTAAGACTCAGTTCAGTGACGAACGC: 0.379; ATATATAGGTTATCGGGTCATTCAGTTTGCGCAT: 6.52; AGTCAATGTTCACTAGGTAACGTAAGATTCAGCT: 0.368.
On the same count and under the same terms, for ACTACTTGGTCAGCTGAGGTCACACACAATTCGG the value was 2.68.
On the same count and under the same terms, next, TCTCTGAGGACACGAAAGGTCAGAGCTCGACATC: 2.9.

Another test has as its system PPARg:RXRa 30nM:10nM, anti-RXR (NR concentration 30 nM, RXRa partner concentration 10 nM). The test is described as above. The essentials:
as §1
TCTTGTAGATCAAGCAGGTTAGGAAAGCCTGAGT yielded a PBM binding z-score of 2.29.
The same measure, in the same setting: for ATCTCTAGGTAGAGTTCAGTGAAAGATCGATAGA the value was 0.898; for GCTTGTAGAGCAAGGTTAAGAAAGACTAAGCTAA, 0.817.
On the same count and under the same terms, next, CAAACTAGGTCAAATGTCAAAGTCGAGCCAACCA: 9.92.
Same read-out and setting: for TCATATAGGTATAGGTGAAAGTCGAACGATATGA the value was 3.51; for CAAACTAGGTCAAGAGATCAAAGTCCGCTTCCCG, 4.87; for CCTGCTAGGTCAATCGTCAGCTAAAGCAGCTCGC, -0.19.
In turn, CGTCAAAGTTCAAGGTAACGTGACAGAAAGCAGC yielded a PBM binding z-score of 2.23.
As to ATCGAAACGTCGAGGTGAGTATAGAGAAAGGGAA, the PBM binding z-score came out at 0.3.
Still for that read-out and setting: for AGCGAAAGGTCGTGAGGTGAGTATACAGAAAGGC the value was 1.84; for CGAACTAGGGCATTGACAGGACAGTGAATAGTAA, 0.522; for CGGACTGGGGCAAGGTTACCATAACGCACAGCCA, 2.59.
Still for that read-out and setting: next, AGCATGAGGTTACCAAAGATCAGGGAAACGCTTG: 0.579; CTAGCAAGGTGAACAAGGTCGTTGATTACTATTC: 0.0127; CTACTAAGGTGAACAAGGTCGTTGATTACTATTC: 0.156.
As to CGTCCAAGGTCAAAGTTCAGTGAAGAGATGACGG, the PBM binding z-score was 6.19.
The same measure, in the same setting: next, TCTTGTAGATCAATAGAGGGTAAGAAAGTGCGCT: 2.61.
Same read-out and setting: for ATCGAAAGGTCGTGAGGTGCGTATACAGAAAGGC the value was 1.13; for CCTATTAGTTGAGCATAAGGGCAACCGAAGCTCG, -0.0457.
Still for that read-out and setting: next, TCTTGTAGATCAACAGGAGGTTAAAAAAGATCGA: 2.66.
Take TGAATGAGGTTAAAGTTCAGGGAACGTGGCGTCG: the PBM binding z-score worked out at 8.5.
The sequence ATCTCTAGGTAAGACTCAATTCAGTGAAGAACGC had a PBM binding z-score of 0.402.
Still for that read-out and setting: next, AGTCAAAGTTCATCTAGGTAACGTATGATATGCT: 3.52.
Regarding GCTATTAGTAGAAAGGGCAACCGAATGATTCTCG, the PBM binding z-score turned out to be 1.81.
For the sequence ATCCAAAGGTCGAAGGTGAGTATACCCACCCGAA, the PBM binding z-score stood at 2.53.
The same measure, in the same setting: for TGAATGAGGTTATATGATCAGGGAACGTTGCAAA the value was 1.05.
Same read-out and setting: next, CCTAGTTGGTCAGAAGGTCACACACCGGATATGA: 1.8; ATCTCTAGGTAAAAGTTCAGTGAATCCCGAGGAT: 8.83.
Still for that read-out and setting: for TCGAGTAGGTTAGTTGGGGCATTCAGCCAACATA the value was 0.877; for TCTGCTAGGTCAGTTGGTCAGCTATCGAGCTGCC, 1.21; for ACAGACAGGTGATGATGGTAACTCAGGCTATCAT, 0.191.
As to TAGCATAGGTCATTGGGCCAGTATAGTACGCATC, the PBM binding z-score was determined as 1.75.
CCTACTTGGCCAAGGTCATTGATCAGTCAAAGCA returned a PBM binding z-score of 0.389.
Take CCAGACAGGTGAGAAGGTCACTCAGCCTCGATTA: the PBM binding z-score was 0.629.
Same read-out and setting: next, ACTAGTAGTTGACTTAGGGCAACCGATACGACGC: -0.0859.
The same measure, in the same setting: next, ATCTCTAGGTAAGACTCAGTTCAGTGACGAACGC: 0.0999; ATATATAGGTTATCGGGTCATTCAGTTTGCGCAT: 4.09.
On the same count and under the same terms, for AGTCAATGTTCACTAGGTAACGTAAGATTCAGCT the value was 0.15; for ACTACTTGGTCAGCTGAGGTCACACACAATTCGG, 0.841.
On to TCTCTGAGGACACGAAAGGTCAGAGCTCGACATC, for which the PBM binding z-score amounted to 2.68.
